Values joined by “and” are separate entries in the source; they are usually repeats but may differ in a detail not shown here. Equal entries are not always repeated. Active and inactive are the calls of the source.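 The calls were made as follows, unless noted: active = thallium flux through the channel raised or lowered by more than 3 SD from vehicle-only wells, actives on both sides; inactive = the rest.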
Tests used:
[1] = Wnt pathway potentiators raising nuclear beta-catenin – imaging, WNT3A-conditioned medium, mouse C2C12, NPC library, primary screen (AID 1117326; in the data active = nuclear beta-catenin stimulation mostly above about 4.2%, no sharp cut-off; inactive = mostly below about 10%); details: stronger effect = higher value
[2] = stimulators of insulin release from INS-1E, primary screen, cell-based, 5 mM glucose, NPC library (AID 1117329;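 active = compound raises insulin release from rat beta cells at 5 mM glucose, no numeric limit stated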); details: rat INS-1E insulin secretion, at 10 µM, stronger effect = higher value
[3] = growth inhibition of GSK3B-pretreated HCT116 cells – cell-based, CellTiter-Glo, 0.2 to 20 µM (AID 1117336;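 active = compounds lowering colon cancer cell viability after pretreatment blocking the GSK3B kinase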); details: HCT116 viability after GSK3B inhibitor, at 20 µM, stronger effect = higher value
[4] = inhibition of endothelial tube formation, primary screen, imaging, VEGF stimulated, CD31 staining, tube area, NPC library (AID 1117340;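 active = compound that reduces growth-factor-driven endothelial tube area in a mixed cell culture, no cutoff stated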); details: VEGF-stimulated ADSC/ECFC co-culture, at 10 µM, stronger effect = higher value
[5] = GLP1 release stimulators, primary, NCI-H716, NPC library (AID 1117341;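 active = compound raises GLP1 secretion from the human gut endocrine cells, with no numeric limit stated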); details: NCI-H716 cells, at 10 µM, stronger effect = higher value
[6] = HCT116 colon cancer cell growth inhibition, primary screen, CellTiter-Glo luminescence, NPC library (AID 1117342;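 active = compounds that lower survival of HCT116 colon cancer cells in the luminescence readout, no numeric limit stated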); details: at 20 µM (top of the series)
[7] = reduced SW480 viability measured with CellTiter-Glo, NPC library, primary (AID 1117343;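 active = compounds that lower viability of the colon cancer cells in the luminescence readout, with no numeric limit stated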); details: CellTiter-Glo luminescence; at 20 µM (top of the series)
[8] = NPC library primary testing for decreased DLD-1 cell viability via CellTiter-Glo (AID 1117346;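 active = compounds that lower survival of DLD-1 colon cancer cells in the luminescence readout, no cutoff given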); details: DLD-1 viability, CellTiter-Glo luminescence; at 20 µM (top of the series)
[9] = biological target: 6-phosphogluconate dehydrogenase, decarboxylating (Homo sapiens) (UniProt P52209); assay: inhibition of human phosphogluconate dehydrogenase – biochemical, recombinant enzyme, NADPH absorbance, primary screen (AID 1159550;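 active = at least 20% inhibition of 6-phosphogluconate dehydrogenase activity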); details: recombinant 6PGD, NADPH absorbance 341 nm; at 10 µM; stronger effect = higher value
Sequence of 6-phosphogluconate dehydrogenase, decarboxylating (Homo sapiens) (P52209 whole entry, looked up): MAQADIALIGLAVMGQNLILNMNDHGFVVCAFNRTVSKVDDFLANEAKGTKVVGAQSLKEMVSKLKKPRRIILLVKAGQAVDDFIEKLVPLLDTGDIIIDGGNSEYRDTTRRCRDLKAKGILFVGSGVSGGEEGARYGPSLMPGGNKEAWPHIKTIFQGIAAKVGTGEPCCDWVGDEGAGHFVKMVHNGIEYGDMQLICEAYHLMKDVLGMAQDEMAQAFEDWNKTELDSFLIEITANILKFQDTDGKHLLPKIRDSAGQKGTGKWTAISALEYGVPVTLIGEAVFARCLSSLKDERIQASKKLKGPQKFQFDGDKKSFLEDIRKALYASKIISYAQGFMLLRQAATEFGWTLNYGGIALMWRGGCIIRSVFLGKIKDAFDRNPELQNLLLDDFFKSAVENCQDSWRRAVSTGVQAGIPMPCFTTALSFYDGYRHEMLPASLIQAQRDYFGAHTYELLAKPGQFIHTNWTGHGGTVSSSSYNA

[10] = modulation of C. elegans fzo-1 (AID 1259413; call rule not given here;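 also: fzo-1 mutant C. elegans worms in liquid wells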); details: C. elegans fzo-1 modulator screen, mean read-out; stronger effect = higher value
[11] = EMT-state selective cytotoxicity in co-culture – imaging, PC-3E GFP, TEM4-18 mCherry, primary screen (AID 1345086;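 active = compounds killing one labelled cell type while sparing the other, by normalised counts and ratio limits, not self-fluorescent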;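 as to all read-outs here: cells exposed to compound for 72 h before imaging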;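 as to red/green cell ratio (normalised): normalised mesenchymal count divided by normalised epithelial count so high means epithelial killing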); details: PC-3E GFP / TEM4-18 mCherry co-culture, imaging cell counts, at 1 µM; for red/green cell ratio (normalised): actives lie on both sides, counts scaled to control wells, 1 = unselective
[12] = MELAS cybrid and Rieske KO viability enhancers – cell-based, MELAS cybrids, Rieske KO mouse fibroblasts, CellTiter-Glo, primary screen (AID 1508586;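 active = mean z-score across replicates of 1.96 or higher in either the MELAS or the Rieske mutant cell line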;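 also: z relative to plate mean and SD of compound and empty wells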); details: low glucose
[13] = biological target: NAD(+) hydrolase SARM1 (Homo sapiens) (UniProt Q6SZW1); assay: blocking NAD cleavage by SARM1 SAM-TIR – cell lysate, NAD-Glo luminescence (AID 1508614;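 active = compound whose remaining NAD level is above about 45 nM, limit read from the data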;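 also: higher remaining NAD means stronger inhibition of SARM1 NADase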); details: SAM-TIR HEK293T lysate NADase, at 1 µM, stronger effect = higher value
Sequence of NAD(+) hydrolase SARM1 (Homo sapiens) (Q6SZW1 whole entry, looked up, the tested form may be a part): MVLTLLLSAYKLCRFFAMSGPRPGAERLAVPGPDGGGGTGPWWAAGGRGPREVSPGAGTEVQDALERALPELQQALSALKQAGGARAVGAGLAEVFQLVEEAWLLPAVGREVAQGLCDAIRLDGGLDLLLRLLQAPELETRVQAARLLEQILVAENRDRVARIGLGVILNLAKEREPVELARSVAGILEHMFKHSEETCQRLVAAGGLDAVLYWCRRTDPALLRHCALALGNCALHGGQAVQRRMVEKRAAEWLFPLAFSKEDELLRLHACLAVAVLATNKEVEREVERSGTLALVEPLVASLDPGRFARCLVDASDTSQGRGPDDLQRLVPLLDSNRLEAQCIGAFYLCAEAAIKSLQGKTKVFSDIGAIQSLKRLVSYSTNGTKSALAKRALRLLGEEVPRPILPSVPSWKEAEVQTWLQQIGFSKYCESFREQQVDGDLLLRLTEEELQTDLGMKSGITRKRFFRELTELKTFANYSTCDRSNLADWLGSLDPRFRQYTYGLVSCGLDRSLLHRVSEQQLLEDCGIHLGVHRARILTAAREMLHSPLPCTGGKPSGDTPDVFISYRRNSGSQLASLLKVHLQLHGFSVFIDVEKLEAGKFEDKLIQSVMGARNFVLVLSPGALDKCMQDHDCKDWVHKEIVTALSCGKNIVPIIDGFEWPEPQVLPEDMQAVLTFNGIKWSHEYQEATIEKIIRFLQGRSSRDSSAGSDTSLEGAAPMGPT

[14] = biological target: Mitogen-activated protein kinase 7 (Homo sapiens) (UniProt Q13164); assay: Gal4-ERK5 driven luciferase induction – cell-based, HTS, primary screen (AID 1508626;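 active = luciferase signal above three times the same-plate solvent-only control wells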;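 also: luciferase driven by Gal4-ERK5 fusion binding five Gal4 sites before minimal TATA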); details: HeLa Gal4-ERK5 transactivation, 18 h, at 5 µM, stronger effect = higher value
Sequence of Mitogen-activated protein kinase 7 (Homo sapiens) (Q13164 whole entry, looked up, the tested form may be a part): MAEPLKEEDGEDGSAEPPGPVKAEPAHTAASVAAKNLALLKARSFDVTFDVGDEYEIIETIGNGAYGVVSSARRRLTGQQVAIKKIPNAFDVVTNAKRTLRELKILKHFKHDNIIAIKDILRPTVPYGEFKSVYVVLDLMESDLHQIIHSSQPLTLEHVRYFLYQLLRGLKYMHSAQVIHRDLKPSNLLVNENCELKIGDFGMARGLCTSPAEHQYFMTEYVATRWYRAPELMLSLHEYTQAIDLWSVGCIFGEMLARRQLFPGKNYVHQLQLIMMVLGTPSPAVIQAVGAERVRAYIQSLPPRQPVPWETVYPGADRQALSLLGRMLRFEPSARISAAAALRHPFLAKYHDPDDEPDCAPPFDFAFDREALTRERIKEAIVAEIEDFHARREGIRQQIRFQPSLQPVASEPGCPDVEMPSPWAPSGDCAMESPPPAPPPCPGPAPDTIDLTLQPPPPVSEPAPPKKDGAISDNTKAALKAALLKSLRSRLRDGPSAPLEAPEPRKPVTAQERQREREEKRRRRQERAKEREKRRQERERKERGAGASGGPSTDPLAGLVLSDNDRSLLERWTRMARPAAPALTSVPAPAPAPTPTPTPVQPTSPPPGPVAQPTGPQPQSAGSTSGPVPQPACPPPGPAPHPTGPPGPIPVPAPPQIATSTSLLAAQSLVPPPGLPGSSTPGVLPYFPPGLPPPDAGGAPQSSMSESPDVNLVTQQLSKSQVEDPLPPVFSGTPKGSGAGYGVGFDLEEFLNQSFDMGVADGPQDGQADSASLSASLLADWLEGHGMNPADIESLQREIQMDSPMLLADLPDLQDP

F380Y = assay: BK channel mutant inhibitors and activators – cell-based, U2OS BacMam, thallium flux, beta subunits, selectivity assay, profiling panel (AID 1259406); details: U2OS BacMam BK variants, at 30 µM;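 also: initial slope of Thallos dye fluorescence rise after thallium is added; log ratio against the mean of 0.3% DMSO vehicle wells on the same plate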
F380Y/beta1 = assay: as above; details: U2OS BacMam BK variants, at 30 µM
F380Y/beta2Delta = assay: as above; details: U2OS BacMam BK variants, at 30 µM
[15] = measured here: epithelial PC-3E GFP cell survival
[16] = measured here: mesenchymal TEM4-18 mCherry cell survival
[17] = MELAS cybrid survival, CellTiter-Glo 48 h, stronger effect = higher value
[18] = Rieske KO mouse fibroblast survival, CellTiter-Glo 72 h

For CCCCCN=C(N)N/N=C/c1c[nH]c2ccc(OC)cc12, the nuclear beta-catenin stimulation ([1]; at 10 µM) was -2.1% (inactive), the nuclear beta-catenin stimulation ([1]; stimulation, at 2 µM) was 5.8% and the insulin secretion stimulation [2] was 57.5% (active). For the same compound, the viability decrease [3] was 118% (active), the tube area decrease [4] was 111% (active) and the GLP1 secretion stimulation [5] was 53.2% (active). The inhibition of viability [6] was 125% (active), the viability decrease (inhibition) [7] was 159% (active) and the viability decrease (inhibition) [8] was 102% (active). For the same compound, the inhibition [9] was -7.67% (inactive), the mean signal [10] was 250 (inactive) and the red/green cell ratio (normalised) [11] was 1.12 (inactive). For the same compound, the normalised cell number [11, 15] was 0.96, the normalised cell number [11, 16] was 1.08 and the z-score [12, 17] was 0.364 (inactive). The z-score [12, 18] was 1.74, the remaining NAD [13] was 10 nM (inactive) and the luciferase signal [14] was 68 AU (inactive).

With CCOc1ccccc1O[C@H](c1ccccc1)[C@H]1CNCCO1 the nuclear beta-catenin stimulation ([1]; at 10 µM) was -0.4% (inactive), the nuclear beta-catenin stimulation ([1]; stimulation, at 2 µM) was -2.9% and the insulin secretion stimulation [2] was 5.4% (inactive). The viability decrease [3] was -2.9% (inactive), the tube area decrease [4] was -5.2% (inactive) and the GLP1 secretion stimulation [5] was 0.6% (inactive). The inhibition of viability [6] was 22.7% (inactive), the viability decrease (inhibition) [7] was 6.2% (inactive) and the viability decrease (inhibition) [8] was 18.8% (inactive).

In the case of CC1=NS(=O)(=O)c2cc(Cl)ccc2N1, the nuclear beta-catenin stimulation ([1]; at 10 µM) is reported as 0.5% (inactive), the nuclear beta-catenin stimulation ([1]; stimulation, at 2 µM) is reported as 2.4% and the insulin secretion stimulation [2] is reported as 1.9% (inactive). The viability decrease [3] was 2.4% (inactive), the tube area decrease [4] was 0.4% (inactive) and the GLP1 secretion stimulation [5] was 0.6% (inactive). For the same compound, the inhibition of viability [6] was 26.2% (inactive), the viability decrease (inhibition) [7] was 8.5% (active) and the viability decrease (inhibition) [8] was 1.1% (inactive). For the same compound, the inhibition [9] was 4.77% (inactive), the mean signal [10] was 242 (inactive) and the red/green cell ratio (normalised) [11] was 1.18 (inactive). The normalised cell number [11, 15] was 0.96, the normalised cell number [11, 16] was 1.14 and the z-score [12, 17] was -0.405 (inactive) and -0.0836 (inactive). For the same compound, the z-score [12, 18] was 0.049 and -0.314, the remaining NAD [13] was 10 nM (inactive) and the luciferase signal [14] was 68 AU (inactive). The log fold change Tl+ flux (F380Y) was -0.0365 (inactive), the log fold change Tl+ flux (F380Y/beta1) was -0.0354 (inactive) and the log fold change Tl+ flux (F380Y/beta2Delta) was 0.0204 (inactive).

For NNC(=O)c1ccncc1, the nuclear beta-catenin stimulation ([1]; at 10 µM) was -1.9% (inactive), the nuclear beta-catenin stimulation ([1]; stimulation, at 2 µM) was -1.2% and the insulin secretion stimulation [2] was -0.1% (inactive). The viability decrease [3] was -2.7% (inactive), the tube area decrease [4] was -10.4% (inactive) and the GLP1 secretion stimulation [5] was 0.3% (inactive). The inhibition of viability [6] was 9.9% (inactive), the viability decrease (inhibition) [7] was 10.1% (inactive) and the viability decrease (inhibition) [8] was 6.5% (inactive). The inhibition [9] was 6.29% (inactive), the mean signal [10] was 247 (inactive) and the red/green cell ratio (normalised) [11] was 1.18 (inactive). The normalised cell number [11, 15] was 1.01, the normalised cell number [11, 16] was 1.19 and the z-score [12, 17] was -0.127 (inactive) and -0.162 (inactive) and -0.645 (inactive). For the same compound, the z-score [12, 18] was 0.295 and -0.273 and 1.51, the remaining NAD [13] was 10 nM (inactive) and the luciferase signal [14] was 36 AU (inactive). The log fold change Tl+ flux (F380Y) was 0.00909 (inactive), the log fold change Tl+ flux (F380Y/beta1) was 0.0138 (inactive) and the log fold change Tl+ flux (F380Y/beta2Delta) was 0.00988 (inactive).
